Source: PubChem
MITF act = increases MITF-driven TRPM1 promoter luciferase signal | SK-MEL-5 TRPM1-promoter luciferase, 24 h; % of positive control, neutral wells = 0 | activation, % at 12.5 µM | hit rate 0.75% among 300,000 | AID 588334;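 active = mean activation of at least 80% with every replicate also reaching 80%; inconclusive = mean reaches 80% but some replicate falls short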
LMP1 NFkB inh = reduces LMP1-driven NF-kappaB luciferase signal; hit rate 0.69% among 350,000; inhibition, % at 12.5 µM; LMP1-induced NF-kappaB luciferase reporter cells, luminescence; in the data active = inhibition above about 41%; inconclusive = no clear call, values can overlap the other calls
Wnt act = activates Wnt/beta-catenin signaling in a reporter cell assay | hit rate 1.2% among 300,000 | AID 743398 | activator, plate reader | activation, % at 9.35 µM; in the data active = activation above about 30%, passing the limit was not always enough; inconclusive = no clear call, values can overlap the other calls
MITF TRPM1 inh = MITF TRPM1 promoter inhibition in SK-MEL-5 cells; AID 488899; SK-MEL-5 TRPM1 promoter luciferase, 24 h; inhibition, % at 12.5 µM; hit rate 0.83% among 330,000;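 active = mean inhibition across replicates of 60% or more, whatever share of single replicates reaches that level; inconclusive = some that reach 60%, reason not given; inactive = mean inhibition across replicates below 60%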
Statin myotox sup = suppressors of simvastatin-induced myotoxicity in C2C12 myotubes | ATP luminescence, 48 h; scaled: DMSO 0, geranylgeraniol control 100 | rescue of ATP level, % at 7.49 µM | hit rate 0.78% among 330,000 | AID 602340;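 active = mean ATP rescue above about 67%, or every replicate alone reaching that limit, limit read from the data, passing the limit was not always enough; inconclusive = no clear call, values can overlap the other calls; inactive = mean under the limit and some replicate under it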;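 note: myotubes were challenged with 10 µM simvastatin during compound exposure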
esBAF inh = SWI/SNF esBAF complex inhibition. mouse ES cells, Bmi1-luciferase knock-in reporter, 24 h; 100% = twice the neutral-well signal. AID 602393. hit rate 2% among 350,000. reporter increase, % at 12.5 µM; in the data active = activation above about 40%; inconclusive = no clear call, values can overlap the other calls;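 note: a rise in the Bmi1 reporter signal indicates esBAF inhibition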
Numbers stand for hits. Most compounds without a hit are left out; they make up all but 4% or so of the library.

How did O=C(NCc1ccc(F)cc1)c1cccc2c1C(=O)c1ccc(N3CCC(Cc4ccccc4)CC3)cc1S2(=O)=O do in these assays?
MITF act: inactive; LMP1 NFkB inh: inactive; Wnt act: inactive; MITF TRPM1 inh: inactive; Statin myotox sup: inactive; esBAF inh: inactive

What do the screens show for `COc1cccc(C(=O)Nc2sc3c(c2C(=O)O)CCCC3)c1`?
MITF act: inactive; LMP1 NFkB inh: inactive; Wnt act: inactive; MITF TRPM1 inh: inactive; Statin myotox sup: inactive; esBAF inh: 55

What do the screens show for `Cc1cc(C(=O)Nc2sccc2C(N)=O)c(C)o1`?
MITF act: inactive; LMP1 NFkB inh: inactive; Wnt act: inactive; MITF TRPM1 inh: inactive

What do the screens show for `CCOc1ccc2c(c1)nc(SCC(=O)c1cccs1)n2C`?
MITF act: inactive; LMP1 NFkB inh: inactive; MITF TRPM1 inh: inactive

What do the screens show for `O=C(COC(=O)/C=C/c1ccccc1[N+](=O)[O-])NNC(=O)c1ccc(F)cc1`?
MITF act: inactive; LMP1 NFkB inh: inactive; Wnt act: inactive; MITF TRPM1 inh: inactive; Statin myotox sup: inactive; esBAF inh: inactive

How did COc1cccc(C(=O)O/N=C(\N)c2ccc([N+](=O)[O-])cc2)c1OC do in these assays?
MITF act: 84; LMP1 NFkB inh: inactive; MITF TRPM1 inh: inactive; Statin myotox sup: inactive; esBAF inh: inactive

Results for C[C@H]1CN([C@@H](C)CO)C(=O)c2cccc(NS(=O)(=O)c3cn(C)cn3)c2O[C@H]1CN(C)S(=O)(=O)c1ccc(F)cc1 ?
Statin myotox sup: inactive; esBAF inh: inactive

Results for Cc1cccnc1CCNC(=O)c1ccc(OC2CCN(Cc3ccccn3)CC2)cc1 ?
MITF act: inactive; LMP1 NFkB inh: inactive; Wnt act: inactive; MITF TRPM1 inh: inactive; Statin myotox sup: inactive; esBAF inh: inactive

How did O=C(Nc1ccc(NC(=O)c2ccco2)nc1)c1ccccn1 do in these assays?
MITF act: inactive; LMP1 NFkB inh: inactive; Wnt act: inactive; MITF TRPM1 inh: inactive; Statin myotox sup: 112.9; esBAF inh: inactive

How did Cc1cccc(CSc2cn(CC(=O)N3CCOCC3)c3ccccc23)c1 do in these assays?
MITF act: inactive; LMP1 NFkB inh: inactive; Wnt act: inactive; MITF TRPM1 inh: inactive; Statin myotox sup: inactive; esBAF inh: 84

What do the screens show for `O=C(Nc1ccc(NC(=O)C23CC4CC(CC(C4)C2)C3)cn1)c1ccco1`?
MITF act: 96.2; LMP1 NFkB inh: inactive; MITF TRPM1 inh: inactive; Statin myotox sup: inactive; esBAF inh: 48.9

Results for CCc1noc(C)c1C(=O)OC(C)C(=O)c1c(C)[nH]c2ccccc12 (stereo not drawn) ?
MITF act: inactive; LMP1 NFkB inh: inactive; Wnt act: 46.9; MITF TRPM1 inh: inactive; Statin myotox sup: inactive; esBAF inh: inactive

How did C[C@H](CO)N1C[C@H](C)[C@@H](CN(C)S(=O)(=O)c2ccc(F)cc2)Oc2c(NC(=O)CCC(F)(F)F)cccc2C1=O do in these assays?
MITF act: inactive; LMP1 NFkB inh: inactive; Wnt act: inactive; MITF TRPM1 inh: inactive; Statin myotox sup: inactive; esBAF inh: inactive

What do the screens show for `NC(=O)C1CCN(C(=O)CSc2nc3ccccc3[nH]2)CC1`?
MITF act: inactive; LMP1 NFkB inh: inactive; Wnt act: inactive; MITF TRPM1 inh: inactive; esBAF inh: inactive

How did Cc1ccc(OC(=O)COc2ccccc2C)c(-n2nc3ccccc3n2)c1 do in these assays?
MITF act: inactive; LMP1 NFkB inh: inactive; Wnt act: inactive; MITF TRPM1 inh: inactive; Statin myotox sup: inactive; esBAF inh: inactive

How did CCOC(=O)C1(CCSC)NC(c2ccco2)C2C(=O)N(CC)C(=O)C21 (stereo not drawn) do in these assays?
MITF act: inactive; LMP1 NFkB inh: inactive; Wnt act: inactive; MITF TRPM1 inh: inactive; Statin myotox sup: 104; esBAF inh: inactive

What do the screens show for `CCOC(=O)c1cc2c(=O)n3ccccc3nc2n(CCOC)c1=NC(=O)c1ccncc1`?
LMP1 NFkB inh: inactive; MITF TRPM1 inh: inactive; Statin myotox sup: inactive; esBAF inh: inactive

Results for CCCc1ccc(-c2cc(C(=O)NN3CCOCC3)c3ccccc3n2)cc1 ?
MITF act: inactive; LMP1 NFkB inh: inactive; MITF TRPM1 inh: inactive; Statin myotox sup: inactive; esBAF inh: inactive

What do the screens show for `COc1ccc(/C(C)=N/NC(=O)c2cccc(S(=O)(=O)N3CCCC3)c2)c(O)c1`?
MITF act: inactive; LMP1 NFkB inh: inactive; Wnt act: inactive; MITF TRPM1 inh: 73; Statin myotox sup: inactive; esBAF inh: inactive

How did CCCN(c1ccc(OCC)cc1)c1ncnc2nc[nH]c12 do in these assays?
MITF act: inactive; LMP1 NFkB inh: inactive; Wnt act: inactive; MITF TRPM1 inh: inactive; Statin myotox sup: inactive; esBAF inh: inactive

How did Oc1ccc(C[C@H]2CNC(=S)N2CC2CCCN2C[C@H](Cc2ccc(O)cc2)N2C[C@H](Cc3ccc(O)cc3)N(CC3CCCCCC3)C2=S)cc1 (stereo partly drawn) do in these assays?
MITF act: inactive; LMP1 NFkB inh: inactive; Wnt act: inactive; MITF TRPM1 inh: 72; Statin myotox sup: inactive; esBAF inh: inactive

What do the screens show for `COc1ccc(/C=C/C(=O)NC2CCCCCCC2)cc1S(=O)(=O)N1CCOCC1`?
MITF act: inactive; LMP1 NFkB inh: inactive; Wnt act: inactive; MITF TRPM1 inh: inactive; Statin myotox sup: inactive; esBAF inh: 51

Results for c1cncc(-c2nc(-c3cccs3)cs2)c1 ?
MITF act: inactive; LMP1 NFkB inh: inactive; Wnt act: inactive; MITF TRPM1 inh: inactive; esBAF inh: inactive

Results for CCOC(=O)C1=C(C)NC(=O)NC1c1ccc(OC)c(CN2CCOCC2)c1 (stereo not drawn) ?
MITF act: inactive; LMP1 NFkB inh: inactive; Wnt act: inactive; MITF TRPM1 inh: inactive; Statin myotox sup: 79; esBAF inh: inactive

Results for COc1ccc(C(C(=O)NC2CCCCC2)N(C(=O)CCl)c2ccc(C)cc2)cc1 (stereo not drawn) ?
MITF act: inactive; LMP1 NFkB inh: 46.6; Wnt act: inactive; MITF TRPM1 inh: 82.2

How did COC(=O)C[C@H]1CC[C@H]2[C@H](COc3ccc(NC(=O)c4cnccn4)cc3C(=O)N2C)O1 do in these assays?
Statin myotox sup: inactive; esBAF inh: inactive

What do the screens show for `COc1cccc(C(=O)Nc2nc3c(c(=O)[nH]2)CCCC3)c1`?
MITF act: inactive; LMP1 NFkB inh: inactive; Wnt act: inactive; MITF TRPM1 inh: inactive; Statin myotox sup: 96; esBAF inh: inactive

What do the screens show for `Cn1c(O)c(N=NC(=S)Nc2ccccc2F)c2cc(S(=O)(=O)N3CCOCC3)ccc21`?
MITF act: inactive; LMP1 NFkB inh: inactive; Wnt act: inactive; MITF TRPM1 inh: inactive; Statin myotox sup: inactive; esBAF inh: inactive

How did CC(C)(C)NC(=O)CSc1nnc(-c2ccccn2)n1-c1ccccc1 do in these assays?
MITF act: inactive; LMP1 NFkB inh: inactive; Wnt act: inactive; MITF TRPM1 inh: inactive; Statin myotox sup: inactive; esBAF inh: inactive

Results for CCCCSc1nnc2c(n1)[nH]c1ccccc12 ?
MITF act: inactive; LMP1 NFkB inh: inactive; Wnt act: 62; MITF TRPM1 inh: inactive; Statin myotox sup: inactive; esBAF inh: inactive

Results for O=C(CN1CCC(C(O)(c2ccccc2)c2ccccc2)CC1)Nc1cc(Cl)ccc1Cl ?
MITF act: inactive; LMP1 NFkB inh: inactive; Wnt act: inactive; MITF TRPM1 inh: inactive; Statin myotox sup: 90.2; esBAF inh: inactive
